Where a structure was tested more than once in an assay, its records may differ in their call. Calls of active or inactive are those of the source. How the source made its calls: active means hit-call score of the fitted dose curve at least 0.9, where 1 is the maximum; inactive means score below 0.9.
Legend:
[1] = read-out: Macrophage colony-stimulating factor (MCSF), CSF1 (gene 1435); assay: BSK_hDFCGF_MCSF: BioMAP Diversity Plus: hDFCGF Assay for Macrophage colony-stimulating factor (MCSF) Biomarker Activity (AID 2283060); conditions: primary human foreskin fibroblasts; actives raise or lower the signal
Procedure, shortened: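 M-CSF levels, determined by ELISA, are taken at 24 h after dosing human skin fibroblasts. Responses in either direction are fitted with DMSO serving as the baseline.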

[2] = BSK_hDFCGF_SRB: Viability Assessment in the BioMAP Diversity Plus: hDFCGF Assay (AID 2283061); conditions: primary human foreskin fibroblasts;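 further: cells exposed to compound for 24 h before the read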
Procedure, shortened: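 Cells were dosed with test chemical, cultured 24 h, fixed with 10% TCA, then stained with 0.1% SRB and read at 560 nm. The fibroblasts were human foreskin primary cells, and DMSO served as baseline.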

[3] = read-out: Monokine induced gamma interferon (MIG), CXCL9 (gene 4283); assay: BSK_hDFCGF_MIG: BioMAP Diversity Plus: hDFCGF Assay for Monokine induced gamma interferon (MIG) Biomarker Activity (AID 2283063); conditions: primary human foreskin fibroblasts; actives raise or lower the signal
Procedure, shortened: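 MIG signal, determined by ELISA, reflects 24 h chemical exposure of human skin primary fibroblasts. DMSO serves as negative control and baseline.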

[4] = read-out: Matrix Metallopeptidase 1 (MMP1), MMP1 (gene 4312); assay: BSK_hDFCGF_MMP1: BioMAP Diversity Plus: hDFCGF Assay for Matrix Metallopeptidase 1 (MMP1) Biomarker Activity (AID 2283064); conditions: primary human foreskin fibroblasts; actives raise or lower the signal
Procedure, shortened: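 Primary human foreskin fibroblasts exposed to chemicals for 24 h; MMP1 measured by ELISA. Cytotoxicity tracked by SRB staining in parallel cultures; bidirectional fit relative to DMSO.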

[5] = read-out: Vascular cell adhesion molecule 1 (VCAM1), VCAM1 (gene 7412); assay: BSK_hDFCGF_VCAM1: BioMAP Diversity Plus: hDFCGF Assay for Vascular cell adhesion molecule 1 (VCAM1) Biomarker Activity (AID 2283065); conditions: primary human foreskin fibroblasts; actives raise or lower the signal;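 on AC50: VCAM-1 protein level quantified by ELISA after 24 h chemical exposure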
Procedure, shortened: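 Cells are dosed, cultured for 24 h, then VCAM-1 is quantified by ELISA; signal increases and decreases are both fitted relative to DMSO.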

[6] = read-out: Plasminogen activator inhibitor-1 (PAI1), SERPINE1 (gene 5054); assay: BSK_hDFCGF_PAI1: BioMAP Diversity Plus: hDFCGF Assay for Plasminogen activator inhibitor-1 (PAI1) Biomarker Activity (AID 2283066); conditions: primary human foreskin fibroblasts; actives raise or lower the signal
Procedure, shortened: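 PAI-1 levels, determined by ELISA, served as the endpoint in human foreskin fibroblast cultures exposed to compound for 24 h, with DMSO as baseline.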

[7] = read-out: Intercellular Adhesion Molecule 1 (ICAM1), ICAM1 (gene 3383); assay: BSK_KF3CT_ICAM1: BioMAP Diversity Plus: KF3CT Assay for Intercellular Adhesion Molecule 1 (ICAM1) Biomarker Activity (AID 2283067); conditions: primary human keratinocytes with fibroblasts; actives raise or lower the signal
Procedure, shortened: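 Dose the keratinocyte/fibroblast co-culture, wait 24 h, measure ICAM-1 by ELISA, then fit increases or decreases against DMSO. Cytotoxicity is checked in parallel cultures by SRB total-protein staining.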

[8] = read-out: Interferon-gamma inducible Protein 10 (IP10), CXCL10 (gene 3627); assay: BSK_KF3CT_IP10: BioMAP Diversity Plus: KF3CT Assay for Interferon-gamma inducible Protein 10 (IP10) Biomarker Activity (AID 2283068); conditions: primary human keratinocytes with fibroblasts; actives raise or lower the signal
Procedure, shortened: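 In a primary skin co-culture of keratinocytes and fibroblasts, IP-10 is quantified by ELISA at 24 h after dosing. SRB staining of parallel wells monitors overt toxicity. Curves are fitted both directions against DMSO.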

[9] = BSK_KF3CT_SRB: Viability Assessment in the BioMAP Diversity Plus: KF3CT Assay (AID 2283069); conditions: primary human keratinocytes with fibroblasts;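 further: total protein by sulforhodamine B staining as a cytotoxicity measure; read 24 h after compound addition; fitted for both signal gain and loss against DMSO baseline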
Procedure, shortened: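 Human keratinocyte and foreskin fibroblast co-culture exposed to chemical for 24 h. Total protein measured in parallel cultures by 0.1% sulforhodamine B staining after 10% TCA fixation, read at 560 nm; bidirectional fit relative to DMSO.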

[10] = read-out: TIMP metallopeptidase inhibitor 1 (TIMP1), TIMP1 (gene 7076); assay: BSK_hDFCGF_TIMP1: BioMAP Diversity Plus: hDFCGF Assay for TIMP metallopeptidase inhibitor 1 (TIMP1) Biomarker Activity (AID 2283062); conditions: primary human foreskin fibroblasts; actives raise or lower the signal
Procedure, shortened: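 Fibroblasts from human foreskin are treated with test chemical and harvested at 24 h. TIMP-1 is quantified by ELISA, and gain or loss of signal is scored against DMSO.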

Measured: AC50

CCOC(=O)COc1cc(-c2nn(C)c(OC(F)F)c2Cl)c(F)cc1Cl
inactive: [1] | [2] | [3] | [5] | [6] | [7] | [8] | [9]
active: [4] 0.148 µM

CCOP(=S)(OCC)Oc1cc(C)nc(C(C)C)n1
inactive: [1] | [2] | [10] | [3] | [5] | [6] | [7] | [9]

C[N+]1(C)CCCCC1
inactive: [1] | [2] | [10] | [3] | [4] | [5] | [6] | [7] | [8] | [9]

CCc1cccc(CC)c1N(COC)C(=O)CCl
inactive: [10] | [4] | [6] | [7] | [9]
active: [1] 18.9 µM | [2] 24 µM | [3] 10.1 µM | [5] 8.35 µM

Cc1nn(-c2cc(NS(C)(=O)=O)c(Cl)cc2Cl)c(=O)n1C(F)F
inactive: [1] | [2] | [10] | [3] | [5] | [6] | [7] | [9]

COc1cc(OC)nc(Sc2cccc(Cl)c2C(=O)O)n1
inactive: [1] | [2] | [3] | [4] | [5] | [6] | [7] | [8] | [9]

CC(Oc1cccc(Cl)c1)C(=O)O (stereo not given)
inactive: [1] | [2] | [10] | [3] | [5] | [6] | [7] | [8] | [9]

CCc1cccc(C)c1N(C(=O)CCl)C(C)COC (stereo not given)
inactive: [1] | [2] | [10] | [3] | [4] | [5] | [7] | [9]

CCCSP(=O)(OCC)SCCC
inactive: [1] | [2] | [10] | [3] | [4] | [5] | [6] | [7] | [9]

CN1COCN(Cc2cnc(Cl)s2)C1=N[N+](=O)[O-]
inactive: [1] | [2] | [10] | [3] | [4] | [5] | [6] | [7] | [8] | [9]

COP(=O)(OC)C(O)C(Cl)(Cl)Cl (stereo not given)
inactive: [1] | [2] | [10] | [3] | [5] | [6] | [7] | [9]

CCCCOC(=O)c1ccccc1C(=O)O
inactive: [1] | [2] | [3] | [4] | [5] | [6] | [7] | [8] | [9]

CCC(CC)Nc1c([N+](=O)[O-])cc(C)c(C)c1[N+](=O)[O-]
active: [1] 13.5 µM | [3] 11.8 µM | [4] 6.93 µM | [5] 11.9 µM | [8] 13.8 µM
inactive: [2] | [10] | [6] | [7] | [9]

CN(C)C(=O)Nc1cccc(C(F)(F)F)c1
inactive: [1] | [2] | [10] | [3] | [4] | [5] | [6] | [7] | [9]

CSc1nnc(C(C)(C)C)c(=O)n1N
inactive: [1] | [2] | [3] | [4] | [5] | [6] | [7] | [9]
active: [10] 30.4 µM

CC(COc1ccc(Oc2ccccc2)cc1)Oc1ccccn1 (stereo not given)
inactive: [1] | [2] | [10] | [3] | [4] | [5] | [6] | [7] | [8] | [9]

CCOP(=S)(OCC)OC(Cl)C(Cl)(Cl)Cl (stereo not given)
active: [1] 31.8 µM | [5] 29.4 µM | [9] 26.7 µM
inactive: [2] | [10] | [3] | [4] | [6] | [7]

CCCOCC(=Nc1ccc(Cl)cc1C(F)(F)F)n1ccnc1
active: [1] 24.3 µM | [2] 30.4 µM | [10] 32 µM | [4] 33.2 µM | [5] 27.9 µM | [6] 26.3 µM | [7] 29.7 µM | [9] 32.7 µM

CCCCOC(=O)[C@@H](C)Oc1ccc(Oc2ccc(C#N)cc2F)cc1
inactive: [1] | [2] | [10] | [3] | [5] | [6] | [7] | [8] | [9]

CN(C)[C@@H]1C(=O)C(C(N)=O)=C(O)[C@@]2(O)C(=O)C3=C(O)c4c(O)cccc4[C@@](C)(O)[C@H]3[C@H](O)[C@@H]12
inactive: [1] | [2] | [10] | [3] | [5] | [6] | [7] | [9]
active: [1] 23.3 µM | [3] 31.6 µM | [5] 28.6 µM

C=C(C)[C@H]1Cc2c(ccc3c2O[C@@H]2COc4cc(OC)c(OC)cc4[C@@H]2C3=O)O1
inactive: [1] | [2] | [10] | [3] | [6] | [7]
active: [5] 7.69 µM | [8] 31.8 µM | [9] 3.97 µM

CCCCN(CC)c1c([N+](=O)[O-])cc(C(F)(F)F)cc1[N+](=O)[O-]
inactive: [10] | [3] | [5] | [7] | [9]
active: [1] 29.8 µM | [2] 30.1 µM | [6] 31.1 µM

C[Si](Cn1cncn1)(c1ccc(F)cc1)c1ccc(F)cc1
inactive: [1] | [2] | [10] | [3] | [5] | [6] | [7] | [9]

CCC(=O)Nc1ccc(Cl)c(Cl)c1
inactive: [1] | [2] | [10] | [3] | [5] | [6] | [7] | [8] | [9]

CCc1cnc(C2=NC(C)(C(C)C)C(=O)N2)c(C(=O)O)c1 (stereo not given)
inactive: [1] | [2] | [10] | [3] | [5] | [6] | [7] | [8] | [9]

S=C1NCCN1
inactive: [1] | [2] | [10] | [3] | [5] | [6] | [7] | [8] | [9]

CCCSP(=O)(OCC)Oc1ccc(Br)cc1Cl (stereo not given)
active: [1] 17.4 µM | [5] 27.7 µM | [9] 22.7 µM
inactive: [2] | [10] | [3] | [6] | [7]

CNC(=O)Oc1cccc2c1OC(C)(C)O2
inactive: [1] | [2] | [10] | [3] | [5] | [6] | [7] | [8] | [9]

O=c1ccc(=O)[nH][nH]1
inactive: [1] | [2] | [10] | [3] | [4] | [5] | [6] | [7] | [9]

CSC1=N[C@@](C)(c2ccccc2)C(=O)N1Nc1ccccc1
inactive: [1] | [2] | [10] | [3] | [5] | [6] | [7] | [8] | [9]

C#CC(C)(C)NC(=O)c1cc(Cl)cc(Cl)c1
inactive: [1] | [2] | [10] | [3] | [4] | [5] | [6] | [7] | [9]

CN(C)NC(=O)CCC(=O)O
inactive: [1] | [2] | [10] | [3] | [4] | [5] | [6] | [7] | [8] | [9]

CC(C)=CC1C(C(=O)OCN2C(=O)C3=C(CCCC3)C2=O)C1(C)C (stereo not given)
inactive: [10] | [7] | [9]
active: [1] 27.6 µM | [2] 30.7 µM | [3] 33.5 µM | [5] 25.8 µM | [6] 30.7 µM
